# Test results from PubChem BioAssay (NCATS).
# Records with an inconclusive call do not appear. A call without a number means that no potency is given here. Calls of active or inactive are those of the source. Calls follow the shape of the dose curve; as a rule, active = well fitted cell-killing curve with a large enough effect; inconclusive = small, poorly fitted or top-dose-only effect, or effect the other way; inactive = no such curve, though single readings can be large or run the other way.
# How the values were obtained:
# [1] = Quantitative High-Throughput drug screen in 47 multiple myeloma cell lines against the NCATS MIPE library collection: MM1R_ATCC cell viability assay (AID 1918981); also: nearly all actives have a fitted effect of over 35% in size
# Procedure, shortened: (§1)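 Cells were exposed to library compounds for 48 hours, after which ATP was measured by CellTiter-Glo. Signal was taken as median relative luminescence units.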
# [2] = Quantitative High-Throughput drug screen in 47 multiple myeloma cell lines against the NCATS MIPE library collection: LP1_DSMZ cell viability assay (AID 1918982); also: nearly all actives have a fitted effect of over 35% in size
# Procedure, shortened: as §1
# [3] = Quantitative High-Throughput drug screen in 47 multiple myeloma cell lines against the NCATS MIPE library collection: KMS28PE_JCRB cell viability assay (AID 1918983); also: nearly all actives have a fitted effect of over 35% in size
# Procedure, shortened: as §1
# [4] = Quantitative High-Throughput drug screen in 47 multiple myeloma cell lines against the NCATS MIPE library collection: KMS34_JCRB cell viability assay (AID 1918985); also: nearly all actives have a fitted effect of over 40% in size
# Procedure, shortened: as §1
# [5] = Quantitative High-Throughput drug screen in 47 multiple myeloma cell lines against the NCATS MIPE library collection: OCIMY7_PLB cell viability assay (AID 1918987); also: nearly all actives have a fitted effect of over 65% in size
# Procedure, shortened: as §1
# [6] = Quantitative High-Throughput drug screen in 47 multiple myeloma cell lines against the NCATS MIPE library collection: OPM1_PLB cell viability assay (AID 1918989); also: nearly all actives have a fitted effect of over 40% in size
# Procedure, shortened: as §1
# [7] = Quantitative High-Throughput drug screen in 47 multiple myeloma cell lines against the NCATS MIPE library collection: L363_DSMZ cell viability assay (AID 1918984); also: nearly all actives have a fitted effect of over 40% in size
# Procedure, shortened: as §1
# [8] = Quantitative High-Throughput drug screen in 47 multiple myeloma cell lines against the NCATS MIPE library collection: OCIMY5_PLB cell viability assay (AID 1918988); also: nearly all actives have a fitted effect of over 65% in size
# Procedure, shortened: as §1
# Potency is read from the fitted curve at half-maximal effect.
smiles,measurement,setting,value
O=c1[nH]cnc2[nH]ncc12,Potency,[1],inactive
same,Potency,[2],inactive
same,Potency,[3],inactive
same,Potency,[4],inactive
same,Potency,[5],inactive
O=NN(CCCl)C(=O)NCCCl,Potency,[1],inactive
same,Potency,[2],inactive
same,Potency,[6],inactive
COc1ccc(CCN2CCN(CCCc3ccccc3)CC2)cc1OC,Potency,[1],inactive
same,Potency,[3],inactive
same,Potency,[6],inactive
c1ccc(-c2nn3c(c2-c2ccnc4cc(OCCN5CCOCC5)ccc24)CCC3)nc1,Potency,[3],23.5 µM (active)
same,Potency,[6],inactive
OC[C@H](Cc1ccccc1)Nc1nc(Oc2ccc3c(c2)CCC3)nc2c1ncn2Cc1ccc(-c2ccccc2)cc1,Potency,[1],inactive
same,Potency,[3],inactive
same,Potency,[4],18.7 µM (active)
same,Potency,[6],11.8 µM (active)
CC(C)OC(=O)C1=CN(C(=O)c2ccc(F)c(F)c2)CC(C)(C)c2c1[nH]c1ccccc21,Potency,[2],inactive
same,Potency,[4],inactive
same,Potency,[6],inactive
CC1(C)CNc2cc(NC(=O)c3cccnc3NCc3ccncc3)ccc21,Potency,[1],20.9 µM (active)
same,Potency,[5],0.372 µM (active)
same,Potency,[6],inactive
Cc1cnc(Nc2ccc(OCCN3CCCC3)cc2)nc1Nc1cccc(S(=O)(=O)NC(C)(C)C)c1,Potency,[1],inactive
same,Potency,[2],inactive
CN(C)C(=O)c1ccc(S(=O)(=O)c2ccc(NC(=O)[C@@](C)(O)C(F)(F)F)c(Cl)c2)cc1,Potency,[1],14.8 µM (active)
same,Potency,[7],10.5 µM (active)
same,Potency,[5],11.8 µM (active)
same,Potency,[8],20.9 µM (active)
same,Potency,[6],inactive
CCOC(=O)N[C@@H]1CC[C@@H]2[C@@H](C1)C[C@H]1C(=O)O[C@H](C)[C@H]1[C@@H]2C=Cc1ccc(-c2cccc(F)c2)cn1,Potency,[1],20.9 µM (active)
same,Potency,[8],23.5 µM (active)
CCCCCCCc1ccc(CCc2cccc(O)c2C(=O)O)cc1,Potency,[1],8.33 µM (active)
same,Potency,[2],16.6 µM (active)
same,Potency,[3],inactive
same,Potency,[4],inactive
same,Potency,[8],16.6 µM (active)
same,Potency,[6],20.9 µM (active)
CC[C@@H](C)[C@H](NC(=O)[C@H](CC1CCCCC1)NC(=O)c1ccno1)C(=O)N1CCC2(CCc3ccccc32)CC1,Potency,[1],13.2 µM (active)
same,Potency,[2],9.35 µM (active)
same,Potency,[4],7.43 µM (active)
same,Potency,[8],8.33 µM (active)
same,Potency,[6],inactive
Cc1cnc(NC(=O)C2=C(O)c3ccccc3S(=O)(=O)N2C)s1,Potency,[1],inactive
same,Potency,[2],inactive
same,Potency,[3],inactive
same,Potency,[4],inactive
same,Potency,[8],inactive
same,Potency,[6],inactive
CNC(=O)c1ccc(C)c(-n2c(C)cc(OCc3ccc(F)cc3F)c(Br)c2=O)c1,Potency,[5],8.33 µM (active)
same,Potency,[6],13.2 µM (active)
CCCC(CCC)C(=O)O,Potency,[1],inactive
same,Potency,[2],inactive
same,Potency,[3],inactive
same,Potency,[4],inactive
